# According to PubChem BioAssay (EPA / NIEHS):
# Calls of active or inactive are those of the source. Rule for the calls: active = hit-call score of the fitted dose curve at least 0.9, where 1 is the maximum; inactive = score below 0.9.
# Columns and labels:
# [1] = ATG_CRE_CIS: Attagene CIS-FACTORIAL HepG2 Assay for human cAMP Responsive Element (CRE) binding protein 3 (AID 2282926); conditions: HepG2 CRE cis-reporter, Attagene multiplexed mRNA; actives raise or lower the signal
# Procedure, shortened: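 HepG2 cells transiently transfected with cis-element-driven multiple reporter transcription units; CRE reporter mRNA measured 24 h after dosing by RT-PCR, 6-FAM labelling, HpaI digestion and capillary electrophoresis. Bidirectional fit versus DMSO baseline.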
# [2] = molecular target: CCAAT/enhancer-binding protein beta (Homo sapiens) (UniProt P17676); assay: ATG_C_EBP_CIS: Attagene CIS-FACTORIAL HepG2 Assay for human CCAAT/Enhancer Binding Protein (C/EBP) beta (AID 2282927); conditions: HepG2 Attagene cis-factorial transcription factor reporter; actives raise or lower the signal
# Procedure, shortened: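 Transiently transfected HepG2 (MRTU library, endogenous TF-driven promoters); 24 h dosing; total RNA → oligo(dT) RT → PCR → 6-FAM primer extension → HpaI digest → CE; fit bidirectionally vs DMSO.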
# [3] = ATG_CMV_CIS: Attagene CIS-FACTORIAL HepG2 Assay for human CMV (Internal Marker) (AID 2282928); conditions: HepG2 CMV promoter reporter, transcription factor profiling; actives raise or lower the signal;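 note: endpoint acts as a background internal control marker rather than a target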
# Procedure, shortened: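 CMV internal-marker background readout in transiently transfected HepG2 cells bearing cis-regulated reporter units. Reporter mRNA is measured 24 h after dosing by RT-PCR and capillary electrophoresis, with bidirectional fitting against DMSO.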
# [4] = ATG_DR4_LXR_CIS: Attagene CIS-FACTORIAL HepG2 Assay for human Liver X Receptor (LXR), DR4 submotif (AID 2282929); conditions: HepG2 Attagene DR4 cis-reporter, mRNA transcription; actives raise or lower the signal
# Procedure, shortened: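 Fluorescence intensity of labelled reporter cDNA fragments, separated by capillary electrophoresis, gives the signal. HepG2 cells bearing cis-regulated reporter constructs were treated 24 h; activity fitted bidirectionally relative to DMSO negative control.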
# [5] = molecular target: Aryl hydrocarbon receptor (Homo sapiens) (UniProt P35869); assay: ATG_Ahr_CIS: Attagene CIS-FACTORIAL HepG2 Assay for human Aryl Hydrocarbon Receptor (Ahr) (AID 2282930); conditions: HepG2 AhR cis-factorial reporter transcription; actives raise or lower the signal
# Procedure, shortened: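 Read-out: reporter mRNA quantified by RT-PCR with fluorescent primer extension and capillary electrophoresis. Human HepG2 liver cells carried transfected cis-promoter reporter units and were exposed to chemical for 24 h; gain or loss fitted relative to DMSO.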
# [6] = ATG_AP_1_CIS: Attagene CIS-FACTORIAL HepG2 Assay for human Activator Protein 1 (AP-1) (AID 2282931); conditions: HepG2 Attagene cis-factorial AP-1 reporter mRNA; actives raise or lower the signal
# Procedure, shortened: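 Multiplexed HepG2 reporter assay, 24 h dosing. mRNA induction detected by RT-PCR plus capillary electrophoresis. Activity fitted in both directions against DMSO.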
# [7] = ATG_AP_2_CIS: Attagene CIS-FACTORIAL HepG2 Assay for human Activator Protein 2 (AP-2) (AID 2282932); conditions: HepG2 AP-2 cis-reporter, Attagene transcription factor profiling; actives raise or lower the signal
# Procedure, shortened: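 HepG2 cells transiently transfected with cis-element reporter units and exposed for 24 h. Reporter mRNA measured by RT-PCR, FAM labelling, HpaI digestion and capillary electrophoresis. Changes in either direction fitted relative to DMSO.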
# [8] = ATG_BRE_CIS: Attagene CIS-FACTORIAL HepG2 Assay for human Bone Morphogenetic Protein (BMP) Response Element (BRE) (AID 2282933); conditions: HepG2 BMP response element reporter, Attagene transcription factor profiling; actives raise or lower the signal
# Procedure, shortened: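 Endogenous transcription factor activity read in transiently transfected HepG2 cells after 24 h chemical exposure. Bidirectional curve fitting against DMSO; readout is reporter transcript level by RT-PCR with capillary electrophoresis of labelled products.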
# [9] = molecular target: Transcription factor E2F1 (Homo sapiens) (UniProt Q01094); assay: ATG_E2F_CIS: Attagene CIS-FACTORIAL HepG2 Assay for human E2F Transcription Factor 1 (AID 2282935); conditions: HepG2 Attagene cis-reporter, E2F reporter RNA transcripts; actives raise or lower the signal
# Procedure, shortened: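 Endogenous E2F1 activity read through cis-promoter reporter units transfected into HepG2. After 24 h compound treatment, reporter mRNA measured by RT-PCR, HpaI digestion and capillary electrophoresis. Bidirectional fit versus DMSO.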
# [10] = ATG_E_Box_CIS: Attagene CIS-FACTORIAL HepG2 Assay for human Enhancer Box (E-box) (AID 2282936); conditions: HepG2 E-box cis-reporter transcription, actives raise or lower the signal
# Procedure, shortened: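 HepG2 cells transiently transfected with multiplexed cis-element reporter units, dosed 24 h; reporter mRNA quantified by RT-PCR, 6-FAM labelling, HpaI digestion and capillary electrophoresis. E-box (USF1) signal fitted bidirectionally vs DMSO.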
# [11] = ATG_M_61_CIS: Attagene CIS-FACTORIAL HepG2 Assay for M61 Transcription Factor (Internal Marker) (AID 2282937); conditions: HepG2 Attagene CIS-FACTORIAL M61 internal marker reporter; actives raise or lower the signal
# Procedure, shortened: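 Endogenous transcription factor activity in HepG2 is read through transiently transfected cis-element reporter units. After 24 h dosing, RNA undergoes reverse transcription, PCR and primer extension with 6-FAM before capillary electrophoresis; DMSO-referenced bidirectional fit.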
# [12] = ATG_EGR_CIS: Attagene CIS-FACTORIAL HepG2 Assay for human Early Growth Response 1 (EGR1) (AID 2282938); conditions: HepG2 Attagene CIS-FACTORIAL EGR reporter mRNA; actives raise or lower the signal
# Procedure, shortened: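 Activity is taken as induction or loss of reporter mRNA versus DMSO, fitted bidirectionally. Transcripts from cis-regulated reporter units in transiently transfected HepG2 were measured after 24 h by RT-PCR with capillary electrophoresis.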
# [13] = ATG_ERE_CIS: Attagene CIS-FACTORIAL HepG2 Assay for Estrogen Response Element (ERE) (AID 2282940); conditions: HepG2 ERE cis-reporter, Attagene RNA transcript; actives raise or lower the signal
# Procedure, shortened: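 After 24 h compound treatment, RNA from transfected HepG2 cells was reverse-transcribed, reporter cDNA PCR-amplified, FAM-labelled, HpaI-cut and resolved by capillary electrophoresis. ERE-driven cis reporter transcripts reflect endogenous factors; gain or loss scored against DMSO.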
# [14] = ATG_Ets_CIS: Attagene CIS-FACTORIAL HepG2 Assay for human Erythroblast Transformation Specific (ETS) (AID 2282941); conditions: HepG2 ETS cis-reporter transcription, actives raise or lower the signal
# Procedure, shortened: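 HepG2 cells transfected with multiple cis-regulated reporter units measuring endogenous ETS-driven transcription, 24 h after dosing. Reporter mRNA quantified by RT-PCR with capillary electrophoresis; bidirectional fit relative to DMSO.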
# [15] = molecular target: Hepatocyte nuclear factor 3-beta (Homo sapiens) (UniProt Q9Y261); assay: ATG_FoxA2_CIS: Attagene CIS-FACTORIAL HepG2 Assay for human Forkhead box A2 (FOXA2) (AID 2282942); conditions: HepG2 cis-reporter transcription factor activity, 24 h; actives raise or lower the signal
# Procedure, shortened: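 Reporter transcript induction is measured by fluorescence after capillary electrophoresis of RT-PCR products from HepG2 cells exposed 24 h. Cis-regulated reporter units report endogenous factor activity; curves fitted both directions against DMSO.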
# [16] = ATG_FoxO_CIS: Attagene CIS-FACTORIAL HepG2 Assay for human Forkhead box O (FoxO) (AID 2282943); conditions: HepG2 Attagene cis-reporter, FoxO element, mRNA; actives raise or lower the signal
# Procedure, shortened: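 Read-out: fluorescence of 6-FAM-labelled reporter cDNA fragments resolved by capillary electrophoresis. Transiently transfected HepG2 cells were dosed for 24 h; activity fitted in both directions relative to DMSO controls.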
# [17] = ATG_GATA_CIS: Attagene CIS-FACTORIAL HepG2 Assay for human GATA Binding Protein (AID 2282944); conditions: HepG2 GATA cis-element reporter, Attagene multiplex mRNA; actives raise or lower the signal
# Procedure, shortened: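 Reporter transcripts from a GATA cis-regulated unit, among multiplexed reporters in transfected HepG2 cells, were measured by RT-PCR with capillary electrophoresis after 24 h dosing. Induction or loss scored relative to DMSO.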
# [18] = ATG_GLI_CIS: Attagene CIS-FACTORIAL HepG2 Assay for human Zinc Finger Protein GLI1 (AID 2282945); conditions: HepG2, Attagene cis-factorial reporter mRNA, GLI element; actives raise or lower the signal
# Procedure, shortened: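 Transiently transfected HepG2 cells report endogenous transcription factor activity via cis-element-driven reporter units. After 24 h compound exposure, reporter mRNA was measured by RT-PCR with capillary electrophoresis; bidirectional fitting against DMSO baseline.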
# [19] = ATG_M_19_CIS: Attagene CIS-FACTORIAL HepG2 Assay for M19 Transcription Factor (Internal Marker) (AID 2282939); conditions: HepG2 Attagene CIS-FACTORIAL M19 internal marker reporter; actives raise or lower the signal
# Procedure, shortened: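 Internal marker readout, fitted in both directions against DMSO, from HepG2 cells carrying transfected cis-element reporter constructs; RT-PCR and capillary electrophoresis of reporter mRNA after 24 h exposure.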
# Hepatocyte nuclear factor 3-beta (Homo sapiens), sequence (Q9Y261 whole entry, looked up): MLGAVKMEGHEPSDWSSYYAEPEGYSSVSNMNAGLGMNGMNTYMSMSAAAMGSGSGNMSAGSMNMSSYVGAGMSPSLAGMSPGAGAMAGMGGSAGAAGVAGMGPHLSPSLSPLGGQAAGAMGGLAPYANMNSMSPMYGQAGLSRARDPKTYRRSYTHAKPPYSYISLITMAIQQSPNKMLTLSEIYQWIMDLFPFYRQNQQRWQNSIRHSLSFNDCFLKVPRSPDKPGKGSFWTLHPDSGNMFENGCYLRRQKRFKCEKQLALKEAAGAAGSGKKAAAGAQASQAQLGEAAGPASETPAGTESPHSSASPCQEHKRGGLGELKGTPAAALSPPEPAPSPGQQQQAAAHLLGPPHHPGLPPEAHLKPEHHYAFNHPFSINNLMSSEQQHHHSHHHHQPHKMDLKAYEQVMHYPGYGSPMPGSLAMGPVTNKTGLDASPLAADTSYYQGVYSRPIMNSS
# Transcription factor E2F1 (Homo sapiens), sequence (Q01094 whole entry, looked up): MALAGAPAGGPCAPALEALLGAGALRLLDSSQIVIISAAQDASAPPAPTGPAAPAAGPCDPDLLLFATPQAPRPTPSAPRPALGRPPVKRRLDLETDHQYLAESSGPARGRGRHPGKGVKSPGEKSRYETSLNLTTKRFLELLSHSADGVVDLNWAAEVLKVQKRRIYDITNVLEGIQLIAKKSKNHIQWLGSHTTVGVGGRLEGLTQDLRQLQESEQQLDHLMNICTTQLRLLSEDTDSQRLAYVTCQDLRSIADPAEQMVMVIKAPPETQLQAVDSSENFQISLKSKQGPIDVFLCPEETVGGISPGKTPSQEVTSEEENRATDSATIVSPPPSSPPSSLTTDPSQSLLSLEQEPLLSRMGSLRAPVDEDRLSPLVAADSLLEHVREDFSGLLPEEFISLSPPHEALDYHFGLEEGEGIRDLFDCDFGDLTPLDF
# CCAAT/enhancer-binding protein beta (Homo sapiens), sequence (P17676 whole entry, looked up): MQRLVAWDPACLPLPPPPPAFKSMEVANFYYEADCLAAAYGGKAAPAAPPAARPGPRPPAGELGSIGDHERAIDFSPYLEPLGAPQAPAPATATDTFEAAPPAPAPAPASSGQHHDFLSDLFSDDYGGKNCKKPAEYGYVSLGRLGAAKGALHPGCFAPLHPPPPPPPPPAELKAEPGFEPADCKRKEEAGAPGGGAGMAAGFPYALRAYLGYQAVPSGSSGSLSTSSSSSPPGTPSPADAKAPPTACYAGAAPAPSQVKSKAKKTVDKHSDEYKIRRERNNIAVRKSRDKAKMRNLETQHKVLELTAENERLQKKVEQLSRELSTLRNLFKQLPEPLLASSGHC
# Aryl hydrocarbon receptor (Homo sapiens), sequence (P35869 whole entry, looked up): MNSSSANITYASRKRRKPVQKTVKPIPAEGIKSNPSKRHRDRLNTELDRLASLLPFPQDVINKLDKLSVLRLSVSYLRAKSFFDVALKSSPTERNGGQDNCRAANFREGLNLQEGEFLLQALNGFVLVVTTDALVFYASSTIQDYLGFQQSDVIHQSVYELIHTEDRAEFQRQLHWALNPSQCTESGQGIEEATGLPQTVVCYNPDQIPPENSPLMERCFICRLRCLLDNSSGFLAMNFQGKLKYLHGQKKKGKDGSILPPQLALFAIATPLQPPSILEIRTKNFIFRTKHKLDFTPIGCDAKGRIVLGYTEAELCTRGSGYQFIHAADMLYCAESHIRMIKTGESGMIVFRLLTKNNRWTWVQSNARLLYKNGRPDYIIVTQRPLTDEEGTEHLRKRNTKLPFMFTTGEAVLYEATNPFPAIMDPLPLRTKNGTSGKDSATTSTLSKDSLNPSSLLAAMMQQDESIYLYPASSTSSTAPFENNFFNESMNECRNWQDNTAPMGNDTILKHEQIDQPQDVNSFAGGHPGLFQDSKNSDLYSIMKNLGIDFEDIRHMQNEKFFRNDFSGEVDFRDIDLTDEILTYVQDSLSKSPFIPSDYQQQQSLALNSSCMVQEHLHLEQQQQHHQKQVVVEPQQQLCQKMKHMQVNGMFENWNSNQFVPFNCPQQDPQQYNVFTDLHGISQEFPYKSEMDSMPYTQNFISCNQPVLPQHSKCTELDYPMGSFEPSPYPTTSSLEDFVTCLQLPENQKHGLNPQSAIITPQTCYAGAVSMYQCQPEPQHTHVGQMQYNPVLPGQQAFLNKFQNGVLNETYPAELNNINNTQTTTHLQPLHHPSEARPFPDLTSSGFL
smiles,measurement,setting,value
COc1cc(C=O)cc2c1[C@H](COC(N)=O)[C@]1(OC(C)=O)ON2C[C@H]2[C@@H]1N2C(C)=O,AC50,[1],33.4 µM (active)
same,AC50,[2],61 µM (active)
same,outcome,[3],inactive
same,AC50,[4],0.0512 µM (active)
same,AC50,[5],0.314 µM (active)
same,AC50,[6],61.4 µM (active)
same,AC50,[7],33.4 µM (active)
same,outcome,[8],inactive
same,AC50,[9],61.5 µM (active)
same,AC50,[10],0.1 µM (active)
same,outcome,[11],inactive
same,outcome,[12],inactive
same,AC50,[13],51 µM (active)
same,AC50,[14],12.4 µM (active)
same,AC50,[15],62.3 µM (active)
same,AC50,[16],58.9 µM (active)
same,AC50,[17],10.8 µM (active)
same,outcome,[18],inactive
[Cl-].[Cl-].[Hg+2],outcome,[1],inactive
same,outcome,[2],inactive
same,outcome,[3],inactive
same,AC50,[4],33.4 µM (active)
same,outcome,[5],inactive
same,outcome,[6],inactive
same,outcome,[7],inactive
same,outcome,[8],inactive
same,outcome,[9],inactive
same,outcome,[10],inactive
same,outcome,[11],inactive
same,outcome,[12],inactive
same,outcome,[19],inactive
same,outcome,[14],inactive
same,outcome,[15],inactive
same,outcome,[16],inactive
same,outcome,[17],inactive
same,outcome,[18],inactive
Oc1ccccc1Cl,outcome,[1],inactive
same,outcome,[2],inactive
same,outcome,[3],inactive
same,outcome,[4],inactive
same,outcome,[5],inactive
same,outcome,[6],inactive
same,outcome,[7],inactive
same,outcome,[8],inactive
same,outcome,[9],inactive
same,outcome,[10],inactive
same,outcome,[11],inactive
same,outcome,[12],inactive
same,outcome,[19],inactive
same,outcome,[14],inactive
same,outcome,[15],inactive
same,outcome,[16],inactive
same,outcome,[17],inactive
same,outcome,[18],inactive
Clc1ccc(C(c2ccc(Cl)cc2)C(Cl)Cl)cc1,AC50,[1],54.5 µM (active)
same,AC50,[2],54.8 µM (active)
same,AC50,[3],52.9 µM (active)
same,AC50,[4],17.1 µM (active)
same,outcome,[5],inactive
same,AC50,[6],50.9 µM (active)
same,AC50,[7],54.5 µM (active)
same,outcome,[8],inactive
same,outcome,[9],inactive
same,outcome,[10],inactive
same,outcome,[11],inactive
same,AC50,[12],45.1 µM (active)
same,AC50,[13],19.3 µM (active)
same,AC50,[14],53.8 µM (active)
same,outcome,[15],inactive
same,outcome,[16],inactive
same,outcome,[17],inactive
same,AC50,[18],45.9 µM (active)
CCCCCOC(=O)c1ccccc1C(=O)OCCCCC,outcome,[1],inactive
same,outcome,[2],inactive
same,outcome,[3],inactive
same,AC50,[4],150 µM (active)
same,outcome,[5],inactive
same,AC50,[6],77.2 µM (active)
same,outcome,[7],inactive
same,outcome,[8],inactive
same,outcome,[9],inactive
same,outcome,[10],inactive
same,outcome,[11],inactive
same,outcome,[12],inactive
same,outcome,[13],inactive
same,outcome,[14],inactive
same,outcome,[15],inactive
same,outcome,[16],inactive
same,outcome,[17],inactive
same,outcome,[18],inactive
COP(=S)(OC)SCN1C(=O)c2ccccc2C1=O,outcome,[1],inactive
same,outcome,[2],inactive
same,outcome,[3],inactive
same,outcome,[4],inactive
same,outcome,[5],inactive
same,outcome,[6],inactive
same,outcome,[7],inactive
same,outcome,[8],inactive
same,outcome,[9],inactive
same,outcome,[10],inactive
same,outcome,[11],inactive
same,outcome,[12],inactive
same,outcome,[19],inactive
same,outcome,[14],inactive
same,outcome,[15],inactive
same,outcome,[16],inactive
same,outcome,[17],inactive
same,outcome,[18],inactive
c1ccc2c(c1)oc1ccccc12,outcome,[1],inactive
same,outcome,[2],inactive
same,outcome,[3],inactive
same,outcome,[4],inactive
same,outcome,[6],inactive
same,outcome,[7],inactive
same,outcome,[8],inactive
same,outcome,[9],inactive
same,outcome,[10],inactive
same,outcome,[11],inactive
same,outcome,[12],inactive
same,outcome,[14],inactive
same,outcome,[15],inactive
same,outcome,[16],inactive
same,outcome,[17],inactive
same,outcome,[18],inactive
CCC12COCN1COC2,outcome,[1],inactive
same,outcome,[2],inactive
same,outcome,[3],inactive
same,outcome,[4],inactive
same,outcome,[5],inactive
same,outcome,[6],inactive
same,outcome,[7],inactive
same,outcome,[8],inactive
same,outcome,[9],inactive
same,outcome,[10],inactive
same,outcome,[11],inactive
same,outcome,[12],inactive
same,outcome,[13],inactive
same,outcome,[14],inactive
same,outcome,[15],inactive
same,outcome,[16],inactive
same,outcome,[17],inactive
same,outcome,[18],inactive
